In all, about 310,000 compounds went through this assay and about 1,300 (0.42%) were called active. This excerpt belongs to a sample that is enriched for actives. A number with no mark means an inactive call. Rule as the data show it: active = inhibition above about 50%; inactive = the rest.

Inhibition data for 59 molecules are collected here from PubChem BioAssay AID504441 (Broad Institute, 2011).

This test deals with Dual specificity tyrosine-phosphorylation-regulated kinase 1A (Rattus norvegicus) (UniProt Q63470). The test is described as follows: inhibition of Dyrk1A kinase activity – biochemical, single point, plate reader, primary screen (AID 504441).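 Also: plate controls were vehicle with enzyme for no effect and no enzyme for full effect.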 Particulars: ADP-Glo luminescence, NFATc1 peptide, at 12.5 µM, hits give high values.
Consider `CC(C)(C)OC(=O)N(Cc1ccccc1)Cc1ccc(OCc2cccc(NC(=O)c3ccccc3)c2)cc1`, for which the inhibition was -3.26%.

As for `Oc1ccc2nc(Cc3ccccc3)[nH]c2c1`, the inhibition is 10.9%.

In the case of `Cc1nc(Nc2ccccc2C)c2cnn(C)c2n1`, the inhibition was -5.25%.

In the case of `c1ccc(C(=NNc2nc3ccccc3s2)c2ccccn2)cc1`, the inhibition is 12.7%.

For `O=C(O)c1ccc(NN=CC2=C(N3CCOCC3)/C(=C/c3ccccc3)CC2)cc1`, the inhibition was 17.6%.

Turning to `CCN(CC)c1ccc(NC(=O)CCc2nnc3ccc(N4CCCCC4)nn23)c(C)c1`, the inhibition is 59.6% (active).

As to `Cc1cc(OCCCC(=O)Nc2cc(S(=O)(=O)N3CCOCC3)ccc2N2CCOCC2)ccc1Cl`, the inhibition is 1.11%.

In the case of `O=C(Nc1cccc(-c2nc3ccccc3[nH]2)c1)c1ccc(C(=O)Nc2cccc(-c3nc4ccccc4[nH]3)c2)cc1`, the inhibition was 4.53%.

With `O=C1OCC2=C1C(c1ccc(Cl)cc1)c1cc3c(cc1O2)OCO3` (centres undefined), the inhibition was -1.45%.

`O=[N+]([O-])c1cc(Br)c(O)c(/C=N/Nc2nc3ccccc3s2)c1`: the inhibition is 32.7%.

`O=C(Nc1c(Br)cc2c(c1Br)Cc1cc([N+](=O)[O-])ccc1-2)C(Cl)Cl`: the inhibition is -6.68%.

`COc1cccc(NC(=S)N(CCc2c(C)[nH]c3ccccc23)Cc2ccco2)c1`: the inhibition is 7.39%.

On to `COc1ccccc1C(=O)Nn1c(-c2cccs2)nc2ccccc2c1=O`, for which the inhibition was 32.3%.

Turning to `O=C1N=C(N2CCc3ccccc3C2)S/C1=C\c1ccc(O)cc1`, the inhibition is 70.6% (active).

For `O=C1NCC(c2ccccc2)(c2ccccc2)C(=O)N1`, the inhibition is -4.54%.

Consider `NC(=O)C1(N2CCCC2)CCN(Cc2ccccc2)CC1`, for which the inhibition was -3.22%.

In the case of `O=C(NCC1(N2CCCCC2)CCCCC1)c1cccc(S(=O)(=O)Nc2ccccc2Cl)c1`, the inhibition is -5.86%.

On to `COc1c(O)cc2oc(-c3ccc(O)c(O)c3)cc(=O)c2c1O`, for which the inhibition was 50.5% (active).

For the molecule `NC(CSC1(c2ccccc2)c2ccccc2-c2ccccc21)C(=O)O` (centres undefined), the inhibition was -0.913%.

`C=CC(=O)Nc1ccc(Nc2ccnc(Nc3ccc(N4CCN(C)CC4)cc3)n2)cc1`: the inhibition was 24.1%.

With `CN1c2ccc(C=O)c3c(C=O)ccc(c23)N(C)C1(C)C`, the inhibition was 91.2% (active).

As for `COc1ccc(CNCCCn2cnc3c(OCc4ccccc4)ncnc32)cc1`, the inhibition is 6.66%.

Turning to `COc1ccc(Cl)cc1C=CC=Nc1ccc(S(N)(=O)=O)cc1`, the inhibition was -0.507%.

Turning to `Cc1nc2ccccc2nc1N/N=C/c1ccc(O)cc1O`, the inhibition is 9.74%.

Turning to `Oc1cccc(CCc2ccccn2)c1`, the inhibition was 7.91%.

Take `CCc1cc2c(NC3CCCC3)ncnc2s1`: the inhibition is 53.2% (active).

As to `CCOc1ccc(S(=O)(=O)N2CCN(C(=O)c3oc4ccccc4c3C)CC2)cc1`, the inhibition was 3.49%.

Regarding `COc1cc2c(cc1OC)C1C(=O)c3cc(OS(C)(=O)=O)c(OC)cc3C1N(C)C2=O` (centres undefined), the inhibition was 3.14%.

As for `CCc1nnc(NC(=O)c2cc(S(=O)(=O)N3CCN(CC)CC3)ccc2Cl)s1`, the inhibition was 7.13%.

On to `COc1cccc(C(=O)NNC(=O)/C=C/c2ccccc2)c1`, for which the inhibition is 59.9% (active).

For the molecule `CCOC(=O)COc1cc(OCC(=O)OCC)c2c(=O)cc(-c3ccccc3)oc2c1`, the inhibition is 0.414%.

For the molecule `CCCCN(C(=O)CSCc1ccc(C)cc1)c1c(N)n(Cc2ccccc2)c(=O)[nH]c1=O`, the inhibition was -1.45%.

In the case of `Cc1noc(NS(=O)(=O)c2ccc(NC(=O)c3oc4ccc(F)cc4c3C)cc2)c1C`, the inhibition was 60% (active).

Consider `COc1ccc(Nc2nc(-c3cccnc3)nc3ccccc23)cn1`, for which the inhibition was 24.1%.

In the case of `O=C(OC12CC3CC(CC(C3)C1)C2)c1ccc(NCc2cc(O)ccc2O)cc1`, the inhibition is 1.7%.

For the molecule `CC(=O)Nc1cccc(-c2cnc3ccccc3n2)c1`, the inhibition is 50.4% (active).

`O=C(COC(=O)c1ccc(F)cc1)Nc1ccc2c(c1)OCO2`: the inhibition was -0.789%.

As for `Cc1noc(C)c1-c1ccc2ncnc(NC(C)c3ccco3)c2c1` (centres undefined), the inhibition was 58% (active).

In the case of `O=C1N=C(N2CCCC2)S/C1=C\c1cccc(Br)c1`, the inhibition was -2.99%.

As for `O=C1C=C(NS(=O)(=O)c2ccccc2)C(=O)c2ccccc21`, the inhibition is 0.22%.

For `CN1C(=O)/C(=C\c2ccc(-c3ccccc3)o2)SC1=S`, the inhibition is -4.31%.

Consider `O=C1/C(=C\c2ccc([N+](=O)[O-])cc2)CS(=O)(=O)C/C1=C/c1ccc([N+](=O)[O-])cc1`, for which the inhibition was 2.21%.

Take `CCc1ccc(/C=C2\SC(N3CCOCC3)=NC2=O)cc1`: the inhibition is 2.74%.

Regarding `NN=C(NN=Cc1ccccc1)c1ccccc1`, the inhibition is -4.79%.

Regarding `CC(C)c1ccc(/C=C/C(=O)NNC(=O)c2cccnc2)cc1`, the inhibition was 11.1%.

For `O=C(NN=CC=Cc1ccccc1)C(O)C(O)C(=O)NN=CC=Cc1ccccc1` (centres undefined), the inhibition is 1.04%.

For the molecule `CCOC(=O)C1C(c2ccc(O)cc2)NC(=O)NC1(O)C(F)(F)F` (centres undefined), the inhibition is 2.32%.

Regarding `CN(C(=O)c1cccc(NC(=O)Cc2ccc(NC(=O)C3CCCN(C(=O)C4CCCC4)C3)cc2)c1)C1CCC1` (centres undefined), the inhibition is 2.93%.

Consider `CCn1c(NC(=O)c2ccccc2)c(-c2cccs2)c(=O)c2ccccc21`, for which the inhibition is 65.9% (active).

Turning to `Cc1ccc(S(=O)(=O)N2CCN(C(=O)COC(=O)/C=C/c3cccc(Cl)c3)CC2)c(C)c1`, the inhibition is 2.98%.

With `COc1cc(/C=C/c2ccc(/C=C/c3cc(OC)c(OC)c(OC)c3)cc2)cc(OC)c1OC`, the inhibition is -1.84%.

Regarding `CC(C)C(=O)Nc1cccc(C(=O)Nc2ccc3c(c2)OCO3)c1`, the inhibition was -2.73%.

For the molecule `O=C(C1CCN(S(=O)(=O)c2ccc(Br)s2)CC1)N1CCN(c2ccccc2)CC1`, the inhibition was 2.78%.

Regarding `Cc1nc(N)nc(SCc2ccc([N+](=O)[O-])cc2)c1N`, the inhibition is -3.28%.

Turning to `O=C(O)C(CCc1ccccn1)c1ccccc1` (centres undefined), the inhibition was 3.61%.

Take `O=S1(=O)CSCS(=O)(=O)C1`: the inhibition was -4.37%.

As to `COc1ccc(S(=O)(=O)N(C)C[C@@H]2Oc3ccc(NS(=O)(=O)c4cn(C)cn4)cc3C(=O)N([C@@H](C)CO)C[C@@H]2C)cc1`, the inhibition is 0.973%.

In the case of `COc1ccc(N=C2C=CC(=O)O2)cc1`, the inhibition was 7.98%.

Regarding `O=C(Cc1ccc(S(=O)(=O)N2CCOCC2)s1)Nc1ccc(Br)c(C(F)(F)F)c1`, the inhibition was 0.772%.
